Results reported in PubChem BioAssay AID2716 (Broad Institute, 2010).
Hit rate of the full screen: of about 320,000 compounds, about 3,300 (1%) were called active.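 The calls were made as follows: active = every valid replicate shows activation above 250% relative to neutral control wells; inactive = the rest, any valid replicate at or below 250%.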 Shown is part of a subset that was picked to be rich in actives.

Assay: restored growth of temperature-sensitive Mot1-301 yeast – S. cerevisiae, ATP luminescence, 38.5C, SUMOylation pathway inhibitor project, primary screen (AID 2716);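 also: OY570 slx delta 5 strain wells were the positive control but not used for scaling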
Details: S. cerevisiae Mot1-301 growth rescue, at 18.8 µM, hits give high values, percent above DMSO median, 100 means doubled

Row | Structure (SMILES) | growth rescue
1 | N#C/C(=C(\O)CCl)c1nnc2n1CCCCC2 | 10% (inactive)
2 | COC(=O)c1ccc(CSc2ccc3nnc(-c4ccccc4)n3n2)o1 | -8.47% (inactive)
3 | Cc1nnc(NC(=O)Cn2c(=O)sc3ccccc32)s1 | 0.0426% (inactive)
4 | Cc1sc2ncnc(Sc3nc4ccccc4s3)c2c1C | 512% (active)
5 | Cc1ccc(CN2CCCOCCS2(=O)=O)cc1 | -17.5% (inactive)
6 | Cc1ccc2c(c1)C(O)(CC(=O)c1cccnc1)C(=O)N2 (centres undefined) | 1220% (active)
7 | CCOC(=O)C1(Cc2cccc(OC)c2)CCCN(C(=O)CCSC)C1 (centres undefined) | -10.8% (inactive)
8 | CC(=O)N1CCN(S(=O)(=O)c2ccc(C)c([N+](=O)[O-])c2)C1C(C)C (centres undefined) | -18.3% (inactive)
9 | Cc1ccc2c(c1)N(CC(=O)NCC1CCCO1)C(=O)CO2 (centres undefined) | 346% (active)
10 | Cc1onc(-c2ccccc2Cl)c1C(=O)OCc1nnc(-c2ccccc2)o1 | 0.31% (inactive)
11 | CC(C)c1cc(C(=O)O)n[nH]1 | -2.94% (inactive)
12 | O=C(Nc1ccccn1)C1CCN(S(=O)(=O)c2ccccc2)CC1 | -0.505% (inactive)
13 | O=c1c2c(ncn1Cc1ccccc1)nc1n2CCC1 | 490% (active)
14 | CC(=O)N1CCN(S(=O)(=O)c2c(F)cc(F)c(Cl)c2F)CC1 | 9.01% (inactive)
15 | CCc1cc(=O)oc2cc(C)cc(OC(C)C(=O)O)c12 (centres undefined) | -0.434% (inactive)
16 | O=C(c1ccccc1)N1CCN(C(=O)c2cc3nc(-c4ccccc4)cc(C(F)(F)F)n3n2)CC1 | -13.8% (inactive)
17 | Cc1cc(C)c(S(=O)(=O)NCC2CCC(C(=O)NCc3ccc4c(c3)OCO4)CC2)c(C)c1 (centres undefined) | 33.6% (inactive)
18 | O=C(Cn1c(=O)sc2ccccc21)Nc1ccc2c(c1)OCCO2 | 284% (active)
19 | NC(N)=NCCCc1cn(CC(=O)N2CCNCC2)nn1 | 3.99% (inactive)
20 | Cc1cc(=O)n2nc(N3CCCC(C(=O)NCc4ccc(Cl)cc4)C3)sc2n1 (centres undefined) | 7.79% (inactive)

Row | Structure (SMILES) | growth rescue
21 | Cc1onc(-c2ccccc2Cl)c1C(=O)OCC(=O)c1ccccc1 | -4.82% (inactive)
22 | CCNC(=O)CC1C(=O)N(c2ccc(F)cc2)C(=O)N1Cc1cccs1 (centres undefined) | -6.29% (inactive)
23 | Cc1cccc(N(C)C(=O)c2cc3c(=O)[nH]c4ccc(C)cc4c3s2)c1 | 675% (active)
24 | O=C(NCc1ccccc1Cl)c1ccc2c(=O)n(CC3CCCO3)c(=S)[nH]c2c1 (centres undefined) | -7.73% (inactive)
25 | COC(=O)c1c(-c2cccs2)csc1NC(=O)CSc1ncnc2sc(C)c(C)c12 | -4.24% (inactive)
26 | CCCCc1cc(=O)oc2cc(C)cc(OCc3nn[nH]n3)c12 | 64.1% (inactive)
27 | COc1cc(OC)cc(C(=O)Nc2nnc(SCC(=O)NCC3CCCO3)s2)c1 (centres undefined) | -5.99% (inactive)
28 | CCC1(CC)NC(=O)N(CC(=O)OCC(=O)NC(=O)c2ccccc2)C1=O | 663% (active)
29 | Cc1ccc(Cc2nnc(SCC(=O)Nc3ccc(C)cc3C)[nH]c2=O)cc1 | 3.03% (inactive)
30 | COc1ccc(OC)c2c(N)c(C#N)c(C(F)(F)C(F)(F)F)nc12 | 790% (active)
31 | CCCSc1nc2c(c(=O)n(C)c(=O)n2C)n1Cc1ccc(C)cc1 | -26.2% (inactive)
32 | COc1cccc2cc(C(=O)NCc3ccc(C)cc3)c(=N)oc12 | -7.41% (inactive)
33 | COc1ccc(C(C)=O)cc1CN1C(=O)NC2(CCCCC2C)C1=O (centres undefined) | 115% (inactive)
34 | CCCn1nc(C(=O)NNC(=O)CCOc2ccccc2OCC)c2ccccc2c1=O | 2.71% (inactive)
35 | CCN1CCCC1CNC(=O)c1cc2c(=O)n(C)c3ccccc3c2n1C (centres undefined) | -15.2% (inactive)
36 | O=C(CN1CCCCC1)N1c2ccccc2Sc2ccc(C(F)(F)F)cc21 | 1.37% (inactive)
37 | COc1ccccc1/C=C/C(=O)NC(=S)N1CCOCC1 | 413% (active)
38 | CCCCc1nc2cc(C(=O)NCCc3cnn(C)c3)ccc2o1 | 249% (inactive)
39 | Cc1ccc(S(=O)(=O)CC(=O)Nc2c(C)n(C)n(-c3ccccc3)c2=O)cc1 | -28% (inactive)
40 | Cc1ccc(S(=O)(=O)N(C)c2nc3ccccc3n3c(C(C)C)nnc23)cc1 | 138% (inactive)

Row | Structure (SMILES) | growth rescue
41 | O=C(NCC1CCCO1)c1cc2c(s1)CCCC2 (centres undefined) | -9.49% (inactive)
42 | COc1cccc(NC(=O)c2nn(C34CC5CC(CC(C5)C3)C4)cc2[N+](=O)[O-])c1 | 384% (active)
43 | COc1cc(C2C(C#N)=C(N)Oc3n[nH]c(-c4ccccn4)c32)cc(OC)c1OC (centres undefined) | -11.1% (inactive)
44 | COC(=O)Cn1c(O)c(N=NC(=O)OC)c2ccccc21 | -22.3% (inactive)
45 | Cc1ccc(CSCC(=O)N(C)CC(=O)Nc2cccc(F)c2)cc1 | -8.64% (inactive)
46 | COc1ccc(/C=C(\C#N)C(=O)NCCCn2ccnc2)cc1 | 429% (active)
47 | COc1ccc(C2CC(=O)Nc3sc(=N)c4c(N)c(C#N)c(N)nc4c32)cc1OC (centres undefined) | -31.5% (inactive)
48 | NC(=O)C1(C(N)=O)OC1c1ccc(Cl)cc1Cl (centres undefined) | -6.75% (inactive)
49 | Nc1nc(COC(=O)CCC(=O)c2ccc(Cl)cc2)nc(Nc2ccccc2)n1 | 18.5% (inactive)
50 | Cc1ccc(S(=O)(=O)N2CCN(c3ccccc3)CC2)cc1C | 11.5% (inactive)
51 | COc1ccccc1N1CCN(/N=C/c2ccc(O)cc2O)CC1 | 115% (inactive)
52 | CC(=O)c1ccc(N2CCN(C(=O)c3ccc4nc[nH]c4c3)CC2)cc1 | 10.1% (inactive)
53 | O=S(=O)(NCCc1ccc(F)cc1)c1cccc2cccnc12 | -5.12% (inactive)
54 | Cc1c(Cl)c([N+](=O)[O-])nn1CCCC(=O)NC(C)c1ccccc1 (centres undefined) | 3.65% (inactive)
55 | CCc1nc2ccccc2c(C(=O)OC2CCCCC2=O)c1C (centres undefined) | 377% (active)
56 | Cc1ccc(C)c(OCCC(=O)OCC(=O)c2ccc3c(c2)NC(=O)CO3)c1 | 0.132% (inactive)
57 | COc1ccc(N(C)S(=O)(=O)c2cccc3nsnc23)cc1 | -12.6% (inactive)
58 | COc1cccc2cc(C(=O)N(C)C)c(=O)oc12 | 0.334% (inactive)
59 | CCN1CCN(C(C(=O)NC2CCCC2)c2cc3c(cc2[N+](=O)[O-])OCO3)CC1 (centres undefined) | -4.81% (inactive)
